High-throughput results (PubChem BioAssay)
Compounds with a hit are over-represented: about 1.1% of the library has one in this group of screens.
VLA-4 inh = inhibition in a human VLA-4 binding assay; P13612; VLA-4 expressing cells, ligand binding flow cytometry; inhibition, % (about 7 µM as worked out from the volumes in the protocol); hit rate 0.2% among 330,000; AID 2557; in the data active means inhibition above about 50%
Target sequence (P13612 whole entry, looked up): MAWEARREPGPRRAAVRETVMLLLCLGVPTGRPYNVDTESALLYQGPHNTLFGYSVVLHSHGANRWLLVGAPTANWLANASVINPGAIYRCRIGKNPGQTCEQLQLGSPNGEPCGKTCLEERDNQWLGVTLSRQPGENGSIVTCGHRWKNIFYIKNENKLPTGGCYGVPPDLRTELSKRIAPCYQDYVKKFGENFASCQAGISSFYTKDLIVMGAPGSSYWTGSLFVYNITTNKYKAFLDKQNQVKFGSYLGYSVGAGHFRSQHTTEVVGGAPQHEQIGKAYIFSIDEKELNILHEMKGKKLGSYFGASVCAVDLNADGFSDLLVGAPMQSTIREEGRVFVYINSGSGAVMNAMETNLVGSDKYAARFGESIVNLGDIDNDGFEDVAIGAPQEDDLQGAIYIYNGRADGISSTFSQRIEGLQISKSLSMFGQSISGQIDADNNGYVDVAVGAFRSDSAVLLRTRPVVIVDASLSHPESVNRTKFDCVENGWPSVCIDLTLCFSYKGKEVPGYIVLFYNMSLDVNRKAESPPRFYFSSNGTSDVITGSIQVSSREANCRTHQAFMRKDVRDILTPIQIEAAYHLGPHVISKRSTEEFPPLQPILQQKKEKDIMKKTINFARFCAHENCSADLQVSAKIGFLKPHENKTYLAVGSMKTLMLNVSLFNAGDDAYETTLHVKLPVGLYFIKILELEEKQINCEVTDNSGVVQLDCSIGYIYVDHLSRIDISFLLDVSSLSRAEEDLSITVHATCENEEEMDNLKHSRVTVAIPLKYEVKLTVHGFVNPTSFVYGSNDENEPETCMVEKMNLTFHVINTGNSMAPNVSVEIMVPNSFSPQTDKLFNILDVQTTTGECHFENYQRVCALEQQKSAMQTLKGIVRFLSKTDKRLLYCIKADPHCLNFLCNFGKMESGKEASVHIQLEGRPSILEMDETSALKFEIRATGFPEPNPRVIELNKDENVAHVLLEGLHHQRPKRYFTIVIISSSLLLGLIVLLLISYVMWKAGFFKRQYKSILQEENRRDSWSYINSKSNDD
AGP1-GFP MLPCN = alters AGP1-GFP fluorescence in TOR pathway yeast screen; S. cerevisiae AGP1-GFP multiplex flow cytometry, 3 h; GFP as percent of DMSO wells; GFP response vs DMSO, % at 10 µM; hit rate 0.02% among 320,000; AID 2066;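 active means GFP response relative to DMSO above a set limit, near screen average plus 3 SD, cut at about 150% in these data; inconclusive means fewer than 70 cells counted for the yeast strain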;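 further: median GFP channel fluorescence of the gated AGP1 strain per well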
LAP4 TOR yeast = yeast TOR pathway LAP4-GFP modulation; GFP response vs DMSO, % at 10 µM; hit rate 0.34% among 320,000; S. cerevisiae LAP4-GFP multiplex, flow cytometry GFP, 3 h; median GFP as percent of DMSO wells;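 active means GFP response vs DMSO above a set limit, about the screen mean plus 3 SD, cut at about 150% in these data; inconclusive means under 70 cell events counted for the yeast strain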
CIT2-GFP yeast = yeast TOR pathway CIT2-GFP modulation; S. cerevisiae CIT2-GFP strain, flow cytometry, 3 h; 100 means same as DMSO wells; GFP response vs DMSO, % at 10 µM; hit rate 0.065% among 320,000;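 active means GFP response relative to DMSO above a set limit, near the screen mean plus 3 SD, cut at about 150% in these data; inconclusive means Fewer than 70 cells measured for a yeast strain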;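 further: ratio of well median GFP fluorescence to mean of DMSO wells on the plate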
RPL19A-GFP yeast = yeast TOR pathway RPL19A-GFP modulation | S. cerevisiae RPL19A-GFP strain, flow cytometry, 3 h; hits give low values | hit rate 0.3% among 330,000 | percent response vs DMSO, % at 10 µM;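 active means percent response vs DMSO below 50%; inconclusive means fewer than 70 events counted for the yeast strain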;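 further: median channel GFP fluorescence of the barcoded RPL19A-GFP strain; ratio of sample median GFP to plate DMSO average so 100% = DMSO; lower means less RPL19A-GFP as with rapamycin TOR inhibition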
MEP2 TOR yeast = modulators of TOR pathway MEP2-GFP in S. cerevisiae; S. cerevisiae MEP2-GFP strain, flow cytometry GFP, 3 h; 100% = DMSO control level; GFP response vs DMSO, % at 10 µM; hit rate 0.51% among 330,000; AID 2016;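 active means GFP response versus DMSO above a set limit, roughly screen mean plus 3 SD, cut at about 180% in these data; inconclusive means fewer than 70 cells counted for a yeast strain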;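 further: median GFP fluorescence of the barcode-gated MEP2-GFP cells per well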
An asterisk follows results filed as active; ? = inconclusive; . = no result given; ! = not confirmed by another sample; [ ] = remark or other dose.

SMILES	VLA-4 inh	AGP1-GFP MLPCN	LAP4 TOR yeast	CIT2-GFP yeast	RPL19A-GFP yeast	MEP2 TOR yeast
Cc1cc(C)c2sc(NC(=O)c3ccc([N+](=O)[O-])o3)nc2c1	-17.4	18.1	193.8*[may fluoresce violet]	?	94.0	156.2
O=C(c1ccc(Br)cc1)N(Cc1ccco1)C1CCS(=O)(=O)C1 (centres undefined)	2.1	?	88.4	?	19.5*[may fluoresce violet]	160.9
CCOC(=O)CN(C(=O)COC(=O)C1=NNC(=O)CC1)c1ccc(F)cc1	8.8	99.1	97.1	100.1	95.6	99.4
Cc1ccc(Oc2nc3c(C)cccn3c(=O)c2/C=C(\C#N)C(N)=O)cc1	3.9	109.5	101.1	108.1	93.7	85.6
O=S(=O)(c1ccccc1)N1N=C(c2ccccc2)CC1c1ccco1 (centres undefined)	-14.6	108.1	89.9	109.2	102.9	94.5
Cc1ccsc1C(=O)N(Cc1nnc(-c2ccccc2Cl)o1)C1CC1	2.4	96.1	164.4*	78.5	83.6	97.8
COc1ccc(NC(=O)NC23CC4CC(CC(C4)C2)C3)cc1OC	4.8	.	84.4	?	16.1*[may fluoresce violet]	283.4*[may fluoresce violet]
Cc1nnc(OCc2nc3ccccc3n2C)c2ccccc12	16.2	72.7	98.8	83.5	55.6	217.3*
C=CCn1c(C)cc(C2=NNC(=Nc3ccc(C)cc3)SC2)c1C	-0.1	110.5	115.0	96.8	98.1	98.4
CN1C(=O)c2ccc(Oc3ccccc3)cc2C1=O	-21.9	93.5	97.1	107.8	99.2	103.4
CCn1c(/C=C/N(C(C)=O)c2ccccc2)[n+](CC)c2ccc(Cl)cc21	-34.0	99.4	99.3	95.5	98.1	91.2
COc1cccc(N=Nc2ccc3cccnc3c2O)c1	9.1	104.5	166.4*	146.1	98.7	111.6
CCCCOC(=O)c1ccc(NC(=S)NC(=O)c2c(Cl)cnn2CC)cc1	-5.2	.	83.1	?	38.6*[may fluoresce violet]	406.0*[may fluoresce violet]
O=C(N=C1SC2CS(=O)(=O)CC2N1c1ccc(Cl)c(Cl)c1)C1CCCO1 (centres undefined)	0.2	102.5	98.1	107.8	101.8	101.8
CN(CC(=O)Nc1ccc(F)c(F)c1)S(=O)(=O)c1cccs1	1.3	?	?	?	26.8*[may fluoresce violet]	?
c1ccc2c(c1)nnn1c3ccccc3nc21	29.9	94.3	92.7	96.5	95.6	97.6
O=C1c2ccccc2/C(=C\C#Cc2ccccn2)N1c1ccccc1	-0.4	87.3	98.9	78.8	90.5	94.1
O=C(Cn1c(=O)n(-c2ccccc2)c(=O)c2sccc21)N1CCCC1	-5.6	?	101.6	?	43.2*[may fluoresce violet]	184.4*[may fluoresce violet]
CCOc1ccc(OCC)c(NC(=O)c2[nH]c(C)c(C(C)=O)c2C)c1	0.4	?	100.7	?	41.3*[may fluoresce violet]	368.2*[may fluoresce violet]
C#CCOCCOCCOCCNc1nc(N2CCOCC2)nc(N2CCN(C(=O)CCCCCCCCCCNC(=O)[C@H]([C@@H](C)CC)n3cc(CCCCN=C(N)N)nn3)CC2)n1	-5.2	76.6	118.8	90.3	87.9	78.1
O=C(NNS(=O)(=O)c1ccccc1)C1CCCCC1	9.0	?	80.1	?	46.2*[may fluoresce violet]	240.8*[may fluoresce violet]
Clc1ccc(CSc2nnc(-c3ccncc3)o2)cc1	-3.6	16.6	107.6	?	66.7	179.1*[may fluoresce violet]
O=[N+]([O-])c1ccc(N2N=C(c3ccccc3)CC2c2ccccc2O)cc1 (centres undefined)	-151.0	23.6	97.7	?	68.2	299.2*[may fluoresce violet]
CC1(C)Cc2cccc(OCC(=O)Nc3ccccc3N3CCOCC3)c2O1	11.2	?	103.0	?	15.7*[may fluoresce violet]	?
O=C(NCC1CCCN(C(=O)CN2CCCCC2)C1)c1ccccc1Cl (centres undefined)	4.2	107.2	108.4	100.5	99.2	95.7
SMILES	VLA-4 inh	AGP1-GFP MLPCN	LAP4 TOR yeast	CIT2-GFP yeast	RPL19A-GFP yeast	MEP2 TOR yeast
COc1ccc2nc(-c3ccccc3)cc(C(=O)OCC(=O)N3CC(C)OC(C)C3)c2c1 (centres undefined)	-0.4	88.7	121.7	71.2	96.8	96.2
O=C(N/N=C/c1ccc(O)cc1)NC12CC3CC(CC(C3)C1)C2	-38.8	?	60.7	?	38.8*[may fluoresce violet]	351.1*[may fluoresce violet]
NC(=O)CSCc1c(Cl)cccc1Cl	15.8	60.6	83.2	90.5	65.8	217.4*
O=C(O)CC(NC(=O)/C(=C/c1ccccc1)NC(=O)c1ccccc1)c1ccccc1 (centres undefined)	8.4	?	44.2	?	37.1*[may fluoresce violet]	261.3*[may fluoresce violet]
COc1ccccc1NC(=O)C/C(C)=N/NC(=O)c1ccccn1	1.5	107.0	95.2	109.1	106.2	102.1
COCCN(Cc1cc2cc3c(cc2nc1Cl)OCO3)C(=O)Nc1ccc(F)cc1	-4.0	100.2	102.0	97.5	98.3	93.8
COCCn1c(C)cc(O)c(C(=O)Nc2cccc(Cl)c2)c1=O	4.3	17.4	98.4	?	60.6	191.4*[may fluoresce violet]
COC(=O)c1cc(=O)nc2sccn12	-7.2	103.3	95.3	107.5	100.9	98.3
Cc1ccc(S(=O)(=O)Nc2ccc(N3CCOCC3)cc2)cc1C	1.6	85.9	87.2	90.2	94.1	91.3
Cc1ccc2nc(N3C(=O)C(O)=C(C(=O)c4cc5ccccc5o4)C3c3cccs3)sc2c1 (centres undefined)	-68.0	24.7	103.9	93.1	74.8	191.8*
O=C(/C(=C\c1ccccc1)c1nc2ccccc2[nH]1)c1ccc(Cl)cc1	4.2	.	.	.	.	.
CC1CCCN(S(=O)(=O)c2cccc(-c3cn4cccnc4n3)c2)C1 (centres undefined)	7.6	.	84.2	?	60.9	177.4*[may fluoresce violet]
NC(=O)c1cccc(-c2noc(-c3ccccc3F)n2)c1	19.6	16.8	69.1	?	87.5	202.7*[may fluoresce violet]
CCOc1ccc(CN2CCN(Cc3c(C)nn(CC)c3C)CC2CCO)cc1 (centres undefined)	5.8	93.9	96.1	94.7	96.5	101.5
Cc1ccc(N(C)C2=NC(=O)CS2)cc1Cl	-10.5	106.0	103.4	101.7	103.9	110.3
COc1ccc(NC(=O)C(=O)N2N=C3CCCCC3C2(O)C(F)(F)F)cc1 (centres undefined)	-2.1	96.5	89.5	91.7	94.5	89.3
CCOC(=O)c1c(C)[nH]c(C)c1S(=O)(=O)N(C)CC(=O)Nc1cccc(C)c1	0.1	92.8	92.8	92.2	93.2	90.3
O=S(=O)(c1c(F)cccc1F)C1CCN(S(=O)(=O)c2ccc3c(c2)OCCO3)CC1	-1.7	87.0	91.8	88.2	92.6	88.5
